Measured values published in ChEMBL document CHEMBL4513216, “Probing the Open Global Health Chemical Diversity Library for Multistage-Active Starting Points for Next-Generation Antimalarials” (ACS Infect Dis, 2020).
Out of some 69,000 compounds screened, about 8,600 (12%) showed an effect of 50% or more. The full list was thinned out, with strong results kept by preference.

system: Plasmodium berghei; assay: Screen against P. berghei liver stage (PbLuc), transformed with Luciferase, at 10uM; assay type: functional, HepG2; settings: tested at 10 uM

Structure (SMILES)	INHIBITION [%]
CC(=O)c1cccc(-c2nc3c([nH]2)CCNC3)c1F	37.8
C/C(NC(=O)c1ccccn1)=C1\C(=O)C[C@@H]2[C@H]1C2(C)C	9.41
NC1CCC(n2cc(C(=O)NC3COc4ccccc43)nn2)CC1 (stereo not given)	-28
CS(=O)(=O)NC[C@H]1OC[C@H]2CN(CCc3ccccc3)CC[C@H]21	2.7
CCn1ncc2c1C(COCC1CC1)N(Cc1c(C)noc1C)CC2 (stereo not given)	47.5
CCS(=O)(=O)NCCCNc1ncnc2cc(F)c(F)cc12	-30.5
O=C(NCCO)NC(c1ccccc1)c1ccc2c(c1)CCCO2 (stereo not given)	22.6
NC(=O)C(Nc1ccc(Cl)cc1)c1ccc(F)cc1 (stereo not given)	4.81
CCC1CN(CC(=O)NCCN2CCCC2)c2ccccc2S1 (stereo not given)	18.3
Cc1nc(O)cc(C2CCN(Cc3ccc(F)c(F)c3)C2)n1 (stereo not given)	30.8
O=C(c1[nH]nc(C2CC2)c1Cl)N1CCCC1	-46.7
CCOCCN1CCN(CC(=O)N2CCCC2)CC1CC (stereo not given)	31.9
CCc1noc(C(C)N2CCC(N3CCCC3)CC2)n1 (stereo not given)	50.4
CN(Cc1ccccc1F)C(=O)COC(=O)c1cc(Cl)c[nH]1	29.9
CN(C)C[C@]12COC[C@H]1CN(Cc1ccc3ccccc3n1)C2	4.02
O=C(c1cccnc1)N1CCC2(CC1)CN(c1ccccn1)CCO2	-13.2
Cc1cc2cc(C(=O)N3C[C@H](O)[C@]4(CCCO4)C3)ccc2o1	15.9
CCN(C)c1ncnc2c1CCN(S(=O)(=O)c1ccccc1)CC2	43.9
Cn1cc(CN2CC[C@@H]3[C@@H]2CCN3C(=O)c2cccc(F)c2)cn1	10.1
CCC(=O)N1CCC2(COCc3cnc(N4CCOCC4)nc32)C1 (stereo not given)	57.9
O=C(N1CCCC1)N1CCC2(CCCN(CCOc3ccccc3)C2)C1 (stereo not given)	69.9
Cn1cc(CN2CCCC3(CCN3S(C)(=O)=O)C2)cn1 (stereo not given)	28.7
CCN1CCC(=O)N(C)Cc2cc(F)ccc21	35.8
Cc1ccc(CN(C(=O)NCC2CCS(=O)(=O)C2)C2CC2)o1 (stereo not given)	-39.2

Structure (SMILES)	INHIBITION [%]
CCCc1cc(N2CCC(Cc3cccc(C(N)=O)c3)C2)nc(C)n1 (stereo not given)	5.67
c1cncc(-c2noc(CCNc3ncnc4c3CCNCC4)n2)c1	19.4
Clc1cccc(-n2cnnn2)c1N1CCOCC1	1.86
CCc1c(C(=O)O)nnn1-c1cccc(C)c1C	6.09
CC(Cn1ccnc1)NC(=O)NCc1ccccn1 (stereo not given)	15.34
Cn1nc(C(=O)NC2CCCC2)cc1NC(=O)C1CC1	-22.8
Cc1nnc2n1CCN(CCOc1ccc(C(C)(C)C)cc1)C2	13.3
CCCc1n[nH]c(C2CN(C(=O)c3cc(C4CC4)on3)CCO2)n1 (stereo not given)	14
Cn1c(NCC(O)c2ccccc2F)c(C#N)c(=O)n(C)c1=O (stereo not given)	-5.25
CCc1ccc(C(C)NC(=O)CN(C)Cc2ccc(C)o2)cc1 (stereo not given)	-27
CCCc1n[nH]c(=O)n1[C@@H](CC)c1ccccc1	3.38
Cc1csc2c(N3CCC(NCCCC4CCOC4)CC3)ncnc12 (stereo not given)	55.8
C[C@H]1C[C@H]2CN(C(=O)CCOc3ccccc3)CC[C@H]2O1	27.6
CC(C)c1cnc(CN(C)C2CCN(CCS(C)(=O)=O)C2)o1 (stereo not given)	38.5
Cc1cc(C(=O)N2CCCC3(COCCN(c4ncccn4)C3)C2)[nH]n1 (stereo not given)	33.4
CCn1nnc2c1C(COCC(=O)N(C)C)CN(Cc1ccco1)C2 (stereo not given)	-3.26
COc1ccc(C2CCCCCN2S(C)(=O)=O)cc1 (stereo not given)	27.4
CN1CCN(S(=O)(=O)c2ccc(C(=O)N3CC[C@@H](O)C3)cc2)CC1=O	1.41
Cc1cc(N2CCC(O)CC2)nc(C)n1	41
OC(c1ccccn1)C1CCN(Cc2cc3n(n2)CCNC3)CC1 (stereo not given)	61.5
O=C(Cn1cccn1)NCC1(c2ccccc2)CC1	-8.3
O=C1COc2cc(C(=O)NS(=O)(=O)c3ccc(F)cc3F)ccc2N1	33.3
COCC(=O)N1CCC(c2cc(-c3ccc(OC)cc3)n[nH]2)C1 (stereo not given)	-50.3
O=C(Cc1n[nH]c(-c2cncc(Br)c2)n1)NCc1ccncc1	29.4

Structure (SMILES)	INHIBITION [%]
CCCC(=O)N(CCN1CCOCC1)c1nc2c(OC)ccc(C)c2s1	-0.473
O=C(Nc1ccccc1F)N1CCN(Cc2noc(C3CC3)n2)CC1	11.8
CC(C)C(C(=O)N1CCC(Nc2cccnn2)CC1)n1cncn1 (stereo not given)	57.2
O=C(NCCCc1nc(=O)[nH][nH]1)c1ccc(Cl)cn1	67.5
CCOc1ccc(CNCC(O)c2ccccc2)cc1Cl (stereo not given)	59.5
CCc1ncnc2c1CCN(C(=O)c1cccn1C)CC2	64.9
CCN(CC)Cc1cn2c(n1)CN(C(=O)c1cc(C)on1)CC2	38.1
CNCc1ccc([C@@H]2CN(C(C)=O)C[C@H]2C(N)=O)cc1	-2.46
O=C1CC(c2ccc3c(c2)OCO3)c2cnn(C3CCCC3)c2N1 (stereo not given)	87.9
Cc1cc(C)nc(NC2CCN(CCOC(C)C)CC2)n1	43.9
COC(=O)c1ccc(N2CCN(C(=O)c3ccc(=O)n(C)c3)CC2)cc1	36.9
Cn1cc2c(n1)C(CNC1CCOCC1)OCC2 (stereo not given)	4.02
CN(c1ccc(C(N)=O)nn1)C1CCC1	-8.73
COc1ccc(C)cc1CNCc1ccc(-n2nc(C)cc2C)nc1	18.6
CC(C)c1nc(CN2CCN(C(=O)CN3CCOCC3)CC2)no1	13.3
CC(=O)N1CCC2(CCCN(Cc3ccc(Cl)c(C(F)(F)F)c3)C2)C1 (stereo not given)	59.7
CCc1nnc(CN(C)C[C@@H]2CCCN3CCCC[C@H]23)o1	5.46
Cc1nc2c(c(Nc3ccccn3)n1)CN(S(C)(=O)=O)CC2	-10.4
O=C(c1ccsc1)N1CCc2nnc(COc3cncnc3)n2CC1	53.9
Cc1nc(C2CCCN2CC(=O)N(C)Cc2ccsc2)no1 (stereo not given)	13.3
C[C@]1(O)CN(CCO)CC[C@@H]1Oc1cccc(F)c1	59
O=C(NC1CCC1)[C@H]1C[C@@H]2[C@@H](C1)OCCN2CC1CC1	36.4
